Legend:
Test in all cases: log2 ratio of Biotin-Ahx-Ub-VS probe labelling (fragment/DMSO); higher = less target engagement (more negative = stronger competition), active = hit call of the paper (q ≤ 0.05, log2 ratio ≤ -1)
Conditions in all cases: compound concentration: 200 uM; treatment time: 3 h
USP42 = target: T1, USP42 (UniProt Q9H9J4)
T1 sequence (whole entry): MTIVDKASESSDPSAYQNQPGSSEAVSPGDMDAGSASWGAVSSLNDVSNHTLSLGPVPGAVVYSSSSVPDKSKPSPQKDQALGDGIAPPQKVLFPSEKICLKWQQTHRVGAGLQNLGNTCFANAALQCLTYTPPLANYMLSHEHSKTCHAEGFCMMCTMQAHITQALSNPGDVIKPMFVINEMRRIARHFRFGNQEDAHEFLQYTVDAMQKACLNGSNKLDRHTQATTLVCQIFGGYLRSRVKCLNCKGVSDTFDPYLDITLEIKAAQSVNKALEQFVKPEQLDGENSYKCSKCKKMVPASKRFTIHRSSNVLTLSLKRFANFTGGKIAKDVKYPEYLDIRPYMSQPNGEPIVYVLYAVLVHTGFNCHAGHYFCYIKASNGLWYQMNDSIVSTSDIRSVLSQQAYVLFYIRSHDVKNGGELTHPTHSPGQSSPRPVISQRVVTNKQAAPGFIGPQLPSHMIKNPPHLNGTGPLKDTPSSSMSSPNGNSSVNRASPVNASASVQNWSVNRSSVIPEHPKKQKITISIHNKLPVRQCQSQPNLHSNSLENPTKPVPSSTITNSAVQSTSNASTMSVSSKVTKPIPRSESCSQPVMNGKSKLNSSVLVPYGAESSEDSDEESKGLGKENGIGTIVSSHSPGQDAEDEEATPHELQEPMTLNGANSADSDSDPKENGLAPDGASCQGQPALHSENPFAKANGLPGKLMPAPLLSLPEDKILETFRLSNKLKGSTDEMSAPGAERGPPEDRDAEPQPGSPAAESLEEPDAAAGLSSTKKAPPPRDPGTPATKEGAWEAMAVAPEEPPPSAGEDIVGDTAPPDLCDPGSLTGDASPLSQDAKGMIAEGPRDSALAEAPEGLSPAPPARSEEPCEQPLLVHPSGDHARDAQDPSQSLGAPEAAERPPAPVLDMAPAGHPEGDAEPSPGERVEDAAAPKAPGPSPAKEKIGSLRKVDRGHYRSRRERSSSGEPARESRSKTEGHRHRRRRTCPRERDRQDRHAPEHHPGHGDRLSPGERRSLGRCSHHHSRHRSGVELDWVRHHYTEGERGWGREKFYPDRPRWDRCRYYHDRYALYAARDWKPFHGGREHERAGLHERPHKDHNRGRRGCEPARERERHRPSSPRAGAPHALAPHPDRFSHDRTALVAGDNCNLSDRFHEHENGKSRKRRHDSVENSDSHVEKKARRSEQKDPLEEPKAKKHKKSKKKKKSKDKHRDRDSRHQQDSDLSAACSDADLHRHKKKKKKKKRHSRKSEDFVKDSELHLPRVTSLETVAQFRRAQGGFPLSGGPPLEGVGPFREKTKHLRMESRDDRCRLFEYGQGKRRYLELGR
Method in brief: (§1)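 Triplicate samples of HEK293T lysate, 495 µg each, received fragment at 200 µM or vehicle for 3 h, followed by Biotin-Ahx-Ub-VS (0.5 µM final) for 1 h. After NeutrAvidin enrichment of labelled DUBs and LysC/trypsin digestion, peptides were run by diaPASEF LC-MS/MS. The values are average log2 fragment/vehicle ratios from global-median-normalised Spectronaut label-free quantities, tested by unpaired t-test on proteins having ≥2 unique peptides.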

USP46 = USP46 (UniProt P62068)
Chain of USP46 (P62068 whole entry): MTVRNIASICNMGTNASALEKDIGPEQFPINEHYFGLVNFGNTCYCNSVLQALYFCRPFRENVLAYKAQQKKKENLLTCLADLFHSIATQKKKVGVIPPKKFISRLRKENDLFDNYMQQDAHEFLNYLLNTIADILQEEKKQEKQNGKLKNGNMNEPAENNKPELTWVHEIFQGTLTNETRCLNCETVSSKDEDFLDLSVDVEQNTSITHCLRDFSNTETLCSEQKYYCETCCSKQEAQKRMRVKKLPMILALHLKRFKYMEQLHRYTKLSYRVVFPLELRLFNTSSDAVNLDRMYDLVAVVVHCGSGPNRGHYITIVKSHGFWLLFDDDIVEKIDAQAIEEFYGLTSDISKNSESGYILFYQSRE
Method in brief: as §1

USP47 = target: T2, USP47 (UniProt Q96K76)
T2 sequence (whole entry): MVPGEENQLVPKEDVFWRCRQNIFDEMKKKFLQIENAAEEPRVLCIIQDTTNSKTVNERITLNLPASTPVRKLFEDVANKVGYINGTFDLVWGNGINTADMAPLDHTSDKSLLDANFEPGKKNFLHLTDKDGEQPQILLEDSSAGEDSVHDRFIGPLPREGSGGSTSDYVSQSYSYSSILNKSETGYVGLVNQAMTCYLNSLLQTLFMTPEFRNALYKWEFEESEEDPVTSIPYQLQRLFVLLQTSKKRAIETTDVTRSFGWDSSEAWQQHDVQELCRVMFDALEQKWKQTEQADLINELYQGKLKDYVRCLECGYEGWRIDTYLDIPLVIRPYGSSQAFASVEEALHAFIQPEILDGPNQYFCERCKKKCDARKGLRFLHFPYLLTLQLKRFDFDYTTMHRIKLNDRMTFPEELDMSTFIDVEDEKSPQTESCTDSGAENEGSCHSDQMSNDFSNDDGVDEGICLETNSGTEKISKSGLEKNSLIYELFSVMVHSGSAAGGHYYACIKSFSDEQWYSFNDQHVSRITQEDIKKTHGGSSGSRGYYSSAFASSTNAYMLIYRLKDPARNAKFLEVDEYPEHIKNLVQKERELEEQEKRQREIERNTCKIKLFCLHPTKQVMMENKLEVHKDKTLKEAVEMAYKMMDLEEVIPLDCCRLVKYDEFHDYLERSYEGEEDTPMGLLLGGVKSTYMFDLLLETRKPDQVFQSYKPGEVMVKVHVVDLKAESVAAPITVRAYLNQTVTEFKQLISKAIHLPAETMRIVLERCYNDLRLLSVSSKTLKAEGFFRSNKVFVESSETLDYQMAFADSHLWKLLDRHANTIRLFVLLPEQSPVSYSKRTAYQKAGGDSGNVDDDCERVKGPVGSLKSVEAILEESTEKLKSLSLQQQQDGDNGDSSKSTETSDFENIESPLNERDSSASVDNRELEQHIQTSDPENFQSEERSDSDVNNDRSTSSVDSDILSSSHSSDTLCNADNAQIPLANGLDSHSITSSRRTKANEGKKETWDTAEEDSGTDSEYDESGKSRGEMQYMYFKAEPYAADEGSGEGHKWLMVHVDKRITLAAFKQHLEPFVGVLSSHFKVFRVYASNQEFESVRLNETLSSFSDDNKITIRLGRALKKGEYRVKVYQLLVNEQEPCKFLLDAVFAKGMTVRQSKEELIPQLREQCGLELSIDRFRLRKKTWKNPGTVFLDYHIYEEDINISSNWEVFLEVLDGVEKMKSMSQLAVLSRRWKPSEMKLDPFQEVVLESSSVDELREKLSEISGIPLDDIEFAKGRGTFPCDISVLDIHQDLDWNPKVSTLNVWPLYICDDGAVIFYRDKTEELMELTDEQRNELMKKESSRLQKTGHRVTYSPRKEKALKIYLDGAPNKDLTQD
Method in brief: as §1

USP48 = target: T3, USP48 (UniProt Q86UV5)
T3 sequence (whole entry): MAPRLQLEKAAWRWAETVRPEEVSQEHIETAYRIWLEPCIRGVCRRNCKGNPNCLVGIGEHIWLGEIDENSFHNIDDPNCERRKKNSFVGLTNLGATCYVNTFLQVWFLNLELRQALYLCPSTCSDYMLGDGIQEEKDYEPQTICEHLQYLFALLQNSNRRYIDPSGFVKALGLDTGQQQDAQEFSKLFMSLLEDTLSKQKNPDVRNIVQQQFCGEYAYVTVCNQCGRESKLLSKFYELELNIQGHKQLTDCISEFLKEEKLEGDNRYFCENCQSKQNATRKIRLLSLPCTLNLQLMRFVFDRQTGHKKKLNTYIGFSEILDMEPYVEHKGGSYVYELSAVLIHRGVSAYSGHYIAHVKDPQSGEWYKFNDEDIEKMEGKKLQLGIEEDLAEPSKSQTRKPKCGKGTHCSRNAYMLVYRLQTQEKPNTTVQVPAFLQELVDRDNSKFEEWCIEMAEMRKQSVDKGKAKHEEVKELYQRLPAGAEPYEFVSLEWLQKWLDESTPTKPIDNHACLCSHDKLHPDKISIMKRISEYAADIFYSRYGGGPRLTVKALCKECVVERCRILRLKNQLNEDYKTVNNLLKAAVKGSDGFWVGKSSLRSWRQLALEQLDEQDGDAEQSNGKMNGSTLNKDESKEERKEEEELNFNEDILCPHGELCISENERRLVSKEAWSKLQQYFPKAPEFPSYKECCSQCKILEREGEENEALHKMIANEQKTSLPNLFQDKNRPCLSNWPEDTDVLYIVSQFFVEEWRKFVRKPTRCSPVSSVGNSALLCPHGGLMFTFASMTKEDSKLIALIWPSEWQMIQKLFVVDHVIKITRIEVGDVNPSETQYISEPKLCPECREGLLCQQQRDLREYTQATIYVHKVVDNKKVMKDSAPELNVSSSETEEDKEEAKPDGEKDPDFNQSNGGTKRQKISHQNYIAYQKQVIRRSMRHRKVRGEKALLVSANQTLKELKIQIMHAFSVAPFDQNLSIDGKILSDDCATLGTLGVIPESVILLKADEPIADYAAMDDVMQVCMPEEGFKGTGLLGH
Method in brief: as §1

USP5 = target: T4, USP5 (UniProt P45974)
T4 sequence (whole entry): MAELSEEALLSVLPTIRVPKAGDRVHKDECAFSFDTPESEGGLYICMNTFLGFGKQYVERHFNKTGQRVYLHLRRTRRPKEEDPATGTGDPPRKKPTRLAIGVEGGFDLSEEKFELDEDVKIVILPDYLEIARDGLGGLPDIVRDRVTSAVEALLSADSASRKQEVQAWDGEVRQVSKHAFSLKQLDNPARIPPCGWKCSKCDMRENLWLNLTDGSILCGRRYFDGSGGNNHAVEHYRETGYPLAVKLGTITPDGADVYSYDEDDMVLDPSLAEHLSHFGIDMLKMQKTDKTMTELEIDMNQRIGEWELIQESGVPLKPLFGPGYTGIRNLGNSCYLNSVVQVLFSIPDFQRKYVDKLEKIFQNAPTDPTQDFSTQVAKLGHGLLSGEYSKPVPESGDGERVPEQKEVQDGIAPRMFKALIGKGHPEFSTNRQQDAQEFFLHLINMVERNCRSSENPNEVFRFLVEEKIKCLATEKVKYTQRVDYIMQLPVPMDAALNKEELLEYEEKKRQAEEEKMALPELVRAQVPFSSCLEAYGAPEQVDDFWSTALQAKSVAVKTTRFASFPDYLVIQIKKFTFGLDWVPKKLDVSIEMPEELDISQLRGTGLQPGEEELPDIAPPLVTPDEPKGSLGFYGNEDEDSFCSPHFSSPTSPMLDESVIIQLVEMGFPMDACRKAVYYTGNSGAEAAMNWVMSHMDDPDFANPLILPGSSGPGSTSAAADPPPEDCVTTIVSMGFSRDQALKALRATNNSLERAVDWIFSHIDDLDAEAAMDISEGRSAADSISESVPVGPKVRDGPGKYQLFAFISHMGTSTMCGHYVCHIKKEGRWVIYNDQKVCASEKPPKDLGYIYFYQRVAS
Method in brief: as §1

USP54 = USP54 (UniProt Q70EL1)
Method in brief: as §1

USP7 = USP7 (UniProt Q93009)
Chain of USP7 (Q93009 whole entry, looked up): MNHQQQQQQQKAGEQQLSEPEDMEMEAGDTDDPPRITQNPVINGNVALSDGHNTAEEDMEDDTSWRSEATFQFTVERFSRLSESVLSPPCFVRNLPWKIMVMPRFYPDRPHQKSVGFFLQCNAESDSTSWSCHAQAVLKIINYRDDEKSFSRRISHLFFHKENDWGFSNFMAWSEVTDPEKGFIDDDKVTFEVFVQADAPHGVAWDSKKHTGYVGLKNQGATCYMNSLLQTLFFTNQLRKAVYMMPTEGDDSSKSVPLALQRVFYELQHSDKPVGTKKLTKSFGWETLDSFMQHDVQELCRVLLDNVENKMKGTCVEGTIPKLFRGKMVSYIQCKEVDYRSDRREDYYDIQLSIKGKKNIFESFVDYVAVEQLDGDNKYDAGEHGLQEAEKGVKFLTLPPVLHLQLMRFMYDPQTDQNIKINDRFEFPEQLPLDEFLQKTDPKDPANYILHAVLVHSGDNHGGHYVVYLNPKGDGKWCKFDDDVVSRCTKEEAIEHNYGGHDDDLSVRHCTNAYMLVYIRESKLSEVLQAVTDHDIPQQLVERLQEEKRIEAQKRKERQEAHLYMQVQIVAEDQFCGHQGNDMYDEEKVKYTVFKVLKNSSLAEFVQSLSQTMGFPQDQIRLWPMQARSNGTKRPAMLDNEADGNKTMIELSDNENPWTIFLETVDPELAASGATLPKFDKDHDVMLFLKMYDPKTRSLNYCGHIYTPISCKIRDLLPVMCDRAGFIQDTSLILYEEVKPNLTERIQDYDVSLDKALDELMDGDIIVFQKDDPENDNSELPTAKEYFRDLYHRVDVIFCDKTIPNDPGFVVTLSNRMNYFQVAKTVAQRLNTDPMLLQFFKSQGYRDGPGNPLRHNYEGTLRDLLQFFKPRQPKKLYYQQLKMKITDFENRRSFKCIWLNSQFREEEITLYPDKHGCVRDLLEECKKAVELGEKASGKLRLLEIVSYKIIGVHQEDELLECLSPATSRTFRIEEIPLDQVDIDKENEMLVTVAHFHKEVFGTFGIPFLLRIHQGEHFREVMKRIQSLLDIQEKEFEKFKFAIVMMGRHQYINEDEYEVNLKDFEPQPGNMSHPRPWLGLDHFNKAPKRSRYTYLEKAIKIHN
Method in brief: as §1

USP8 = target: T5, USP8 (UniProt P40818)
T5 sequence (whole entry): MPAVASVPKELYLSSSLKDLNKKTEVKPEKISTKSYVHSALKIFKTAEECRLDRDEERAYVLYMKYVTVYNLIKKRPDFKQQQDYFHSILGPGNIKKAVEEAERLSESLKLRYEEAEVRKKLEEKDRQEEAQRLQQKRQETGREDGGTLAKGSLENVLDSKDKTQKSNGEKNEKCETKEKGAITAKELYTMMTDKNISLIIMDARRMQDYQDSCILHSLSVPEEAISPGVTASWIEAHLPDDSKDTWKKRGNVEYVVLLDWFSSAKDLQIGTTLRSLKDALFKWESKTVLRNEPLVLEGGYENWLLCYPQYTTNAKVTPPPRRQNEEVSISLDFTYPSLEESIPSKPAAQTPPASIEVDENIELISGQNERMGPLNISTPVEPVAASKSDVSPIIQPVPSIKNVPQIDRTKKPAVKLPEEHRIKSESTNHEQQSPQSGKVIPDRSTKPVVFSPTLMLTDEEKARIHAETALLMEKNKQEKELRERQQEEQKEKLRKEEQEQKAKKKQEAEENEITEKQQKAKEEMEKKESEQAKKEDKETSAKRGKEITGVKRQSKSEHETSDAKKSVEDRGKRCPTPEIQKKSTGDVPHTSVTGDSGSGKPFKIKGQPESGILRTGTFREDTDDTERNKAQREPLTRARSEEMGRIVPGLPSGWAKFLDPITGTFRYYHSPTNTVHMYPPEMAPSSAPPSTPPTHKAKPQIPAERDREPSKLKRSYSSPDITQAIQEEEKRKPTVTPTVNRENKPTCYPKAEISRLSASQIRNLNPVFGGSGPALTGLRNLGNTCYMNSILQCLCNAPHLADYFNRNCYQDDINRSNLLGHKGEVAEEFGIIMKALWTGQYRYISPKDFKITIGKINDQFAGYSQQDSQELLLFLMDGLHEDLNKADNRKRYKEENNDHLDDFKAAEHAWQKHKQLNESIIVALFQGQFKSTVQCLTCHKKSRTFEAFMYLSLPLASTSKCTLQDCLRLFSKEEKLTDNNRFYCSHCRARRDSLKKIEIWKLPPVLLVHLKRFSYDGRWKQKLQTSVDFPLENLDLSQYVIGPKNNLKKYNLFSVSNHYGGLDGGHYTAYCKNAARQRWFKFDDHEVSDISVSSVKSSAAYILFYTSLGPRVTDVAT
Method in brief: as §1

USP9X = USP9X (UniProt Q93008)
Chain of USP9X (Q93008 whole entry): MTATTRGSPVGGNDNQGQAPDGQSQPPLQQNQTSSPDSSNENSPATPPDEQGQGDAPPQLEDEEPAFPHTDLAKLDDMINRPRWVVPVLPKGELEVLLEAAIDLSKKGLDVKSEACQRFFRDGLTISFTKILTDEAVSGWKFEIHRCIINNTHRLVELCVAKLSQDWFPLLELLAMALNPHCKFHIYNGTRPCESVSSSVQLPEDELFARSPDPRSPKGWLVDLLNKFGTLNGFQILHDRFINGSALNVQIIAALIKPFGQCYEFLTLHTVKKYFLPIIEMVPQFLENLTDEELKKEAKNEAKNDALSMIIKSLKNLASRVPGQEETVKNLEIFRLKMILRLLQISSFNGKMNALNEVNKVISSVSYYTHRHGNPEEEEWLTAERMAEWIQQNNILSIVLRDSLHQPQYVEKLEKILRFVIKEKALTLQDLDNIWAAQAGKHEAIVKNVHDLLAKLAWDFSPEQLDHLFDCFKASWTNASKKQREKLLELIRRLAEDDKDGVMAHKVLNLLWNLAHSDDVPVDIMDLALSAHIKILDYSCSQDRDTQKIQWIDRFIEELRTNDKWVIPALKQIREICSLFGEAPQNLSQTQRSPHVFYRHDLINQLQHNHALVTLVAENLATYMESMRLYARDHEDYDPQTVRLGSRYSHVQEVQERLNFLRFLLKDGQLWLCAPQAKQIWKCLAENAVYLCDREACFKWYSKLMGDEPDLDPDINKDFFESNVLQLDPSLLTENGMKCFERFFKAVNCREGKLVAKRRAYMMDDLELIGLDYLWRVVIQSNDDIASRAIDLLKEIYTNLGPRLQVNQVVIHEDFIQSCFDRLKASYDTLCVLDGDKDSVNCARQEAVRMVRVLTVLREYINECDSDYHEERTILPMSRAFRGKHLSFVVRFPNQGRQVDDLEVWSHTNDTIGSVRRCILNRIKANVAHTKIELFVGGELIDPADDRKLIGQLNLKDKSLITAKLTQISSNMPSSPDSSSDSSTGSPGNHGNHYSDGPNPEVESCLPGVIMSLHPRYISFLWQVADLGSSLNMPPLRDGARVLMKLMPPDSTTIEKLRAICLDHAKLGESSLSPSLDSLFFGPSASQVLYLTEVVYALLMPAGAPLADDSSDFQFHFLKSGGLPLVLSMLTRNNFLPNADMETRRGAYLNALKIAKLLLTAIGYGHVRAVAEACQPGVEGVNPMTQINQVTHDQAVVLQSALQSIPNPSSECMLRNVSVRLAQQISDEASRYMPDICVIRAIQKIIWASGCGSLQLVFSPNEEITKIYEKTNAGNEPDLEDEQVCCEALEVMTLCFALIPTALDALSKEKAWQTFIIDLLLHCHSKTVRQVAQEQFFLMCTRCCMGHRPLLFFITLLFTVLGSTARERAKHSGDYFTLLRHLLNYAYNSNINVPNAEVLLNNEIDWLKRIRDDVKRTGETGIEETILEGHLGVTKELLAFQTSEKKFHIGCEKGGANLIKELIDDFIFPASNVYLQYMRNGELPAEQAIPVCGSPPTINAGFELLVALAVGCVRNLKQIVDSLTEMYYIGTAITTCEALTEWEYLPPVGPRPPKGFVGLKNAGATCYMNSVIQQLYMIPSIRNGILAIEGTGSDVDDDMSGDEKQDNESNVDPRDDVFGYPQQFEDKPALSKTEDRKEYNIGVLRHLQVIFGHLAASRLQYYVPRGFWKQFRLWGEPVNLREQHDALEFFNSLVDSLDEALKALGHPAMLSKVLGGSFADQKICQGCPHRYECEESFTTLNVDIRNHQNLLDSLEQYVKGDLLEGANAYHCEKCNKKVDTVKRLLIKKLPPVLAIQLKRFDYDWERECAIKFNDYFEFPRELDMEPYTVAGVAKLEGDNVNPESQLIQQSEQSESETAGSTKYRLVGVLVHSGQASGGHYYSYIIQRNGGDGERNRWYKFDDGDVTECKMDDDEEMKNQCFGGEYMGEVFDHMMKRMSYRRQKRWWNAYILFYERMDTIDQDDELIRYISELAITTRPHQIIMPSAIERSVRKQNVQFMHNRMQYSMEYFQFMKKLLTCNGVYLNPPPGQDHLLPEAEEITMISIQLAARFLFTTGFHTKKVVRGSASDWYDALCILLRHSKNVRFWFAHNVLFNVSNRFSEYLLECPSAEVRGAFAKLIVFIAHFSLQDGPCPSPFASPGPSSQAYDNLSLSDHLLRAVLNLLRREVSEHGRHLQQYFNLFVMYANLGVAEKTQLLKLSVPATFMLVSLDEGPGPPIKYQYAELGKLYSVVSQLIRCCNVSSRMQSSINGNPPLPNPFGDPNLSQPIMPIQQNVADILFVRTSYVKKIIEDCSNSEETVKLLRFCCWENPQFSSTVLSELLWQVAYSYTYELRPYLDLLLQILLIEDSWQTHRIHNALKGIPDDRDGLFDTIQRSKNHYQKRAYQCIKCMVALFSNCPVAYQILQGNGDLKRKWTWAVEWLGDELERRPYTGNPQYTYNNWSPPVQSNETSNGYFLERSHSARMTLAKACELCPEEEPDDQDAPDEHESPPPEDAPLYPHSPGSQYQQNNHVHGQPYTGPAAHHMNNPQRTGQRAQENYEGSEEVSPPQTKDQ
Method in brief: as §1

UniProt O00487 = target: UniProt O00487
Chain of UniProt O00487 (O00487 whole entry): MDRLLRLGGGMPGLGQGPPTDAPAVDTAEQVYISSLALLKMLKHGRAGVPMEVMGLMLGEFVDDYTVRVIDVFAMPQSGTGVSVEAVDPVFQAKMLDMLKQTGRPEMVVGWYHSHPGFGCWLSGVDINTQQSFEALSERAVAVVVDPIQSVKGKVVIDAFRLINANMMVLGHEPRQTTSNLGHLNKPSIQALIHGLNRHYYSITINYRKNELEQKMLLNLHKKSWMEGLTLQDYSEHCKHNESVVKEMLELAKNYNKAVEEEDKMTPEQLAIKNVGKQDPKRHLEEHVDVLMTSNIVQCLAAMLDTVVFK
Method in brief: as §1

Measured: log2 ratio of Biotin-Ahx-Ub-VS probe labelling

O=C(CCl)Nc1nc(-c2cccs2)cs1
inactive: USP42 0.598 | USP46 -0.255 | USP47 -0.799 | USP48 -0.537 | USP5 0.0914 | USP54 0.00682 | USP7 -0.679 | USP8 0.0395 | USP9X -0.505 | UniProt O00487 -0.17
